Source: PubChem BioAssay
M1 antag – antagonists of human M1 muscarinic receptor | P11229 | CHO-K1 hM1, Fluo-8 calcium fluorescence, ACh EC80 antagonist | inhibition, % at 3 µM | 1.3% of 360,000 active | AID 588852;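 active means percent inhibition above its own plate's cutoff, namely the mean of that plate's compound wells plus 3 SD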;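 further: peak over basal fluorescence ratio during 140 s after agonist addition; 0% = ACh EC80 plus DMSO and 100% = DMSO alone without agonist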
Target sequence (P11229 whole entry, looked up): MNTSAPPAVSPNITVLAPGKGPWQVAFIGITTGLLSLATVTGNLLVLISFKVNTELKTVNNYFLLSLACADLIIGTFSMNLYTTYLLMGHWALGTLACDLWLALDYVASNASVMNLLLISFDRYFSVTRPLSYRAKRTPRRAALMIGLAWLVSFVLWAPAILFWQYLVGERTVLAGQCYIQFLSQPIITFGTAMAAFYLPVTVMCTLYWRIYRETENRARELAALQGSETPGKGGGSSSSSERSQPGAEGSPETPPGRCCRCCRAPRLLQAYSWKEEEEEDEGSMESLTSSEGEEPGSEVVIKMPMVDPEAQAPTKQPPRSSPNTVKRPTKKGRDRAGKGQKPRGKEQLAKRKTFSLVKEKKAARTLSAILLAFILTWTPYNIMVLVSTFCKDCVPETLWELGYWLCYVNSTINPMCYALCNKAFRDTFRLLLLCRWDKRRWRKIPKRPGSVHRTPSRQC
CHRM1 PAM – potentiates human M1 receptor response to acetylcholine; P11229; CHO-K1 hM1, Fluo-8 calcium fluorescence, ACh EC20; 0% = ACh EC20, 100% = maximal ACh; activation, % at 3 µM; 0.088% of 360,000 active; AID 588819; in the data active means activation above about 19%, passing the limit was not always enough
M1 ag parental – M1 agonist counterscreen hit in parental CHO-K1 cells; AID 602248; Fluo-8 calcium fluorescence; scaled to maximal ATP response, vehicle zero; activation, % at 3 µM; 0.48% of 360,000 active; in the data active means activation above about 15%;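 further: untransfected CHO-K1 host cells lacking M1 receptor as counterscreen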
CHO-K1 Ca antag – counter-screen for M1 antagonists: effect in parental CHO-K1 cells; inhibition, % at 3 µM; 0.6% of 360,000 active; AID 602250; ATP-induced calcium, Fluo-8 fluorescence;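 active means inhibition above a per-plate cutoff, the plate's mean sample inhibition plus 3 SD, cut at about 24% in these data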;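 further: 0% = DMSO plus EC80 ATP and 100% = DMSO alone without ATP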
M1 ag – agonists of human M1 muscarinic receptor | P11229 | CHO-K1 hM1, Fluo-8 calcium fluorescence, agonist mode; 0% DMSO, 100% acetylcholine EC100 | activation, % at 3 µM | 0.33% of 360,000 active | AID 588814;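 active means activation above the run's mean compound activation plus 3 SD, cut at about 16% in these data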;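 further: peak over basal fluorescence ratio within a 140 s kinetic read after compound addition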
M1 PAM parental – M1 PAM counterscreen hit in parental CHO-K1 cells | ATP EC20, Fluo-8 calcium fluorescence; 0% at ATP EC20, 100% at ATP max | activation, % at 3 µM | 0.02% of 360,000 active | AID 602247;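 active means activation above the run cutoff, the mean activation of all test compounds plus 3 SD, cut at about 40% in these data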;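 further: peak over basal fluorescence ratio in a 140 s read after ATP addition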
Active calls of the source: *. Only some compounds are listed: those with a hit (about 2.3% of all), similar ones and a draw of the others.

SMILES	M1 antag	CHRM1 PAM	M1 ag parental	CHO-K1 Ca antag	M1 ag	M1 PAM parental
COc1ccc(N(CC(=O)Nc2ccc(OC)cc2OC)S(=O)(=O)c2ccccc2)cc1	0	4	1	-19	-5	18
COc1ccccc1N1CCN(C(=O)c2cc(S(=O)(=O)N3CCCCC3)ccc2C)CC1	16	-13	5	-15	-1	15
COc1ccc(S(=O)(=O)NCC2CCCO2)c(Cl)c1Cl (stereo not drawn)	-16	17	2	-8	-1	24
COC(=O)c1ccccc1S(=O)(=O)N1CCC(C(=O)Nc2ccc(N3CCOCC3)cc2)CC1	-5	7	0	-7	-3	11
O=C(c1ccccc1)c1sc(N2CCOCC2)nc1-c1ccccc1	7	-9	3	10	-10	4
COc1ccccc1C(C)NC(=O)CCNC(=O)c1ccc(Cl)cc1 (stereo not drawn)	-3	7	1	-12	-3	10
O=C1/C(=C\c2c(NCCOCCO)nc3ccccn3c2=O)SC(=S)N1Cc1ccco1	34	-19	20*	11	30*	0
Cc1nnc(NC(=O)c2ccc(Br)o2)s1	-12	7	0	-5	-1	6
O=C(C1CC1)N1CCc2[nH]c3ccccc3c2C1	-3	5	0	-7	0	8
Cc1cc(C)n(C(=O)Cn2nc(C)c(Br)c2C)n1	-7	0	0	-2	-3	12
CCCc1cc(N2CCCC(C(=O)NCc3ccc4c(c3)OCO4)C2)n2ncnc2n1 (stereo not drawn)	7	28*	0	4	-6	-1
O=C(NNC(=O)c1ccncc1)Nc1ccc(N=Nc2ccccc2)cc1	-13	15	0	-4	18*	-2
COc1ccc(-n2cc(-c3ccccc3)c3c(N4CC(C)OC(C)C4)ncnc32)cc1 (stereo not drawn)	23	-5	3	-1	-3	-7
C[C@@H]1CCCCO[C@H](CN(C)S(=O)(=O)c2cccs2)[C@H](C)CN([C@@H](C)CO)C(=O)c2cc(NC(=O)NC3CCCCC3)ccc2O1	-10	-2	0	-11	-7	20
CN1CCC2(CC1)N=C(c1ccc(F)cc1)C(=S)N2C(=O)c1ccccc1	45*	-26	0	10	-7	-12
COCc1cc(C)nc(SCC(=O)Nc2ccccc2N2CCOCC2)c1C#N	-5	9	0	2	-1	12
Cc1sc2ncnc(N3CCN(CCOc4ccc(Cl)cc4)CC3)c2c1C	43*	-20	12	-2	-3	0
COc1ccc(C2=NS(=O)(=O)N(C)C(C(=O)Nc3ccc(C)cc3)=C2)cc1	18	-19	10	3	3	11
O=S(=O)(Nc1ccc(Cc2ccncc2)cc1)c1ccc(Cl)c(Cl)c1	52*	-20	8	-8	-5	16
CCn1c(SCC(=O)N/N=C/c2ccccc2OCC(=O)O)nnc1-c1ccc(C)cc1	-9	7	1	9	-5	14
COc1cc(/C=C2\CC/C(=C\c3ccc(OCCO)c(OC)c3)C2=O)ccc1OCCO	16	-16	31*	18	32*	4
CCS(=O)(=O)c1ncc(Cl)c(C(=O)Nc2ccc(S(=O)(=O)N(C)c3ccccc3)cc2)n1	88*	-24	1	14	-6	-30
O=[N+]([O-])c1cnn(-c2nc(-c3cccs3)cc(C(F)(F)F)n2)c1	-4	4	1	-11	-3	-2
COc1cc(/C=C/C(=O)NC(=O)c2ccccc2O)ccc1O	-5	8	1	-7	-2	1
C(#Cc1ccccc1)CN1CCCCC1	1	-6	3	-12	-15	18
SMILES	M1 antag	CHRM1 PAM	M1 ag parental	CHO-K1 Ca antag	M1 ag	M1 PAM parental
CCOc1ccc(-c2c(C(=O)N/N=C/c3c[nH]c4ccccc34)nnn2-c2nonc2N)cc1	1	9	1	25*	2	-23
COc1ccc(C)cc1NC(=O)COC(=O)Cc1ccc(-c2ccccc2)cc1	-10	4	1	-4	-5	23
Cc1ccc(S(=O)(=O)N/N=C\C=C\c2ccccc2)cc1	-9	9	0	3	0	-6
CN(Cc1ccccc1)S(=O)(=O)c1ccc(NS(=O)(=O)Cc2ccccc2)cc1	30*	-15	2	22	-4	-9
CC(C)[C@H](NC(=O)c1c(F)cccc1F)C(=O)Nc1cccc(Br)c1	-6	5	19*	6	-2	3
COc1ccc(-c2noc(CCC(=O)NC3CCCCCC3)n2)cc1OC	-27	15	1	-3	-2	13
O=C(CC1C(=O)NCCN1CC1CCCCC1)NCCCN1CCOCC1 (stereo not drawn)	-9	8	1	1	-3	11
CC(C)C[C@H]1CNC(=O)C(=O)N1CC1CCN(CC2CCC(C)CC2)CC1 (stereo partly drawn)	39*	-19	0	22	-11	-8
COc1ccc(/C=N/NC(=O)c2ccc(CN3C(=O)c4cccc5cccc3c45)cc2)cc1O	0	1	0	3	23*	-9
CC1CCN(CC(=O)Nc2ccccc2-c2ccccc2)CC1	33*	-34	-1	-17	-12	-11
CC(CC(=O)N1CCN(c2cccc(Cl)c2)CC1)S(=O)(=O)c1ccc2c(c1)NC(=O)CO2 (stereo not drawn)	66*	-21	3	0	4	-15
Cc1cc(C(=O)N2CCC2(C)C(=O)O)nn1C(C)(C)C (stereo not drawn)	-22	5	0	27*	-2	-11
Cc1ccc(S(=O)(=O)N(C)C[C@@H]2OCc3cn(nn3)CCCC(=O)N([C@@H](C)CO)C[C@H]2C)cc1	-28	25*	0	-6	0	5
CC1CCCN(CCCNC(=O)C2CCC(CNS(=O)(=O)c3cccc4nsnc34)CC2)C1 (stereo not drawn)	45*	-19	0	-20	-5	26
O=C(O)c1cc(S(=O)(=O)N2CCOCC2)c[nH]1	-4	6	1	2	-2	1
Nc1nc2c(s1)CCc1ccccc1-2	-4	2	-1	12	-7	-12
CN(C)CCCOC(=O)C1c2ccccc2Oc2ccccc21	97*	-25	1	17	-6	-3
C=CCN1C(=O)NC(c2ccc(OC)cc2)(C(F)(F)F)S/C1=C(\C#N)c1nnc(N2CCOCC2)n1-c1ccccc1 (stereo not drawn)	-8	5	3	-10	19*	25
Cc1cc(C(=O)CSc2ncnc3ccccc23)c(C)n1C1CC1	7	-7	9	-5	-1	-1
